Source: PubChem
HT1080NT lethal – qHTS for induction of synthetic lethality in tumor cells producing 2HG: qHTS for the HT-1080-NT fibrosarcoma cell line. HT-1080-NT fibrosarcoma viability, CellTiter-Glo ATP luminescence, 48 h. Potency, µM (series often up to 46.1 µM), for inactives: at the highest dose activity, negative = less viability, most hits filed as cytotoxic. actives 1.6% (n = 360,000);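 further: NT is the 2HG producing partner of a matched IDH1 knockdown line; potency means the concentration at half of the fitted maximal effect; 0% = DMSO-treated cells and -100% = media-only wells without cells; nearly all actives have a fitted effect of over 55% in size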
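Fibrosarcoma NT cells, 750 per well in 5% FBS RPMI, were exposed to compound for 48 hours. Viability: CellTiter-Glo luminescence.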
12-LOX inh – Primary qHTS assay for inhibitors of human arachidonate 12S-lipoxygenase (ALOX12): Round 2. purified 12hLO, xylenol orange hydroperoxide absorbance. Potency, µM (top dose mostly 108 µM), for the others: at the highest dose activity change, negative = inhibition, actives largely listed as inhibitors. actives 1.1% (n = 580,000). AID 1671190, 2021; further: potency means the concentration at half of the fitted maximal effect
Target sequence (P18054 whole entry, looked up): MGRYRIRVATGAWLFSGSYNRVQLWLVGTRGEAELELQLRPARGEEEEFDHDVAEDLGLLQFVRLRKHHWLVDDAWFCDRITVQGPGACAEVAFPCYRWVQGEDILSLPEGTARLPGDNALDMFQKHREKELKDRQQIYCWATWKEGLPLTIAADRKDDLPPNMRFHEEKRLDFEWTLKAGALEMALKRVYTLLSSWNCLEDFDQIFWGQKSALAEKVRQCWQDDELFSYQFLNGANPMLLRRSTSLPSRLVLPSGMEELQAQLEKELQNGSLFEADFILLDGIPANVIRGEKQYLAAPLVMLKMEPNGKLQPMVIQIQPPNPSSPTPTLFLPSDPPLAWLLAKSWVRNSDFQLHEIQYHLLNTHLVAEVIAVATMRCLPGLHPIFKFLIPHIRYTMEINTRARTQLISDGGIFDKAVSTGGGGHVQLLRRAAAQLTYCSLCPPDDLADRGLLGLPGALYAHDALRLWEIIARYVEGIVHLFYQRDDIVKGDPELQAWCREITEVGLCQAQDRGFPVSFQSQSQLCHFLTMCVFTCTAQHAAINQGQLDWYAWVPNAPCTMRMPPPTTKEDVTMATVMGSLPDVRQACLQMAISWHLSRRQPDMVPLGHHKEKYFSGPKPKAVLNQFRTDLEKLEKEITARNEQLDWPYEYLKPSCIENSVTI
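Hydroperoxide product was detected by ferrous iron/xylenol orange as the 573 to 405 nm absorbance ratio. Arachidonic acid at 40 uM (final) was turned over for 30 min at room temperature by 150 nM human 12hLO, pH 7.0 Hepes buffer, after 15 min compound preincubation.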
IL-1B inflam inh – qHTS for Inhibitors of Inflammasome Signaling: IL-1-beta AlphaLISA Primary Screen | THP-1 LPS/ATP IL-1B secretion, AlphaLISA, 16 h; stronger effect = lower value | activity change, % at 57.5 µM | actives 4.7% (n = 360,000); in the data active means activity change below about -50%; inconclusive means mostly about -30% to -49%
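THP-1 cells pretreated 1 hr with compounds (up to 57.5 uM final), then stimulated with LPS (250 ng/mL final) plus ATP (1.25 mM final); secreted IL-1B measured by AlphaLISA after 16 hr, decreased signal indicating inhibition.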
TDP1 cell CPT – qHTS for Inhibitors of human tyrosyl-DNA phosphodiesterase 1 (TDP1): qHTS in cells in presence of CPT | chicken DT40 Tdp1-/-;hTDP1 cells + 20 nM CPT, ATP luminescence, 48 h | actives 12% (n = 420,000) | AID 686979, 2013 | Potency, µM (series often up to 46.2 µM), without a hit: top-dose activity change, negative = growth inhibition, hits mostly inhibitors; further: potency means the concentration at half of the fitted maximal effect; nearly all actives have a fitted effect of over 55% in size
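Cell growth measured by CellTiter-Glo luminescence after a minimum 48 h, 37 C compound exposure with 20 nM CPT in Tdp1-knockout DT40 cells stably expressing hTDP1, seeded 400/well; qHTS titration format.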
TDP1 cell noCPT – qHTS for Inhibitors of human tyrosyl-DNA phosphodiesterase 1 (TDP1): qHTS in cells in absence of CPT; DT40 Tdp1-/- hTDP1 cells, no CPT, ATP luminescence, 48 h; Potency, µM (top dose mostly 46.2 µM), for inactives: at the top dose activity change, negative = growth inhibition, hits mostly inhibitors; actives 15% (n = 420,000); AID 686978, 2013; further: potency means the concentration at half of the fitted maximal effect; nearly all actives have a fitted effect of over 55% in size
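Camptothecin absent (DMSO only). Human TDP1-complemented DT40 knockout cells, 400 cells/well, 37 °C for minimum 48 hr; ATP measured via CellTiter-Glo, 30 min dark incubation, luminescence.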
HT1080 IDH1KD tx – qHTS for induction of synthetic lethality in tumor cells producing 2HG: qHTS for the HT-1080-IDH1KD cell line; HT-1080 IDH1 knockdown viability, ATP luminescence, 48 h; Potency, µM (series often up to 46.1 µM), for the others: at the highest dose activity, negative = toxicity, usual class: cytotoxic; actives 2% (n = 360,000); AID 686971, 2013;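 further: potency means the concentration at half of the fitted maximal effect; 0% = DMSO wells and -100% = cell-free medium wells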
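HT-1080-IDH1KD cells (IDH1 knocked down), 750/well in RPMI with 5% FBS, treated with compound 48 h at 37 degrees C. Viability by CellTiter-Glo luminescence, normalised to DMSO and no-cell wells; concentration-response curves classed.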
* marks the source's active call; other numbers are inactive results; i = inactive; ? = inconclusive; nt = not tested or not shown; [ ] = remark or other dose. The sample as a whole holds a higher share of hits than the screen did. Unless noted, the call rests on the fitted dose curve; in most records, active means well fitted curve in the direction sought with a large enough effect; inconclusive means small, poorly fitted or top-dose-only effect, or another doubt; inactive means no such curve, though single readings can be large; an effect the other way counts as inactive or inconclusive. Unless noted, on the % scale 0 is the no-effect control and ±100 the full control effect.

SMILES | HT1080NT lethal | 12-LOX inh | IL-1B inflam inh | TDP1 cell CPT | TDP1 cell noCPT | HT1080 IDH1KD tx
OC1(c2csc(CN3CCOCC3)n2)CCN(Cc2ccccc2F)CC1 | nt | 27%[176 µM] | nt | nt | nt | nt
CCN1C(=O)C(Cc2nc3ccccc3c(=O)n2CC)c2cc(Br)ccc21 (stereo unspecified) | nt | -1% | nt | nt | nt | nt
O/N=C1\CC/C(=N\O)c2nn(-c3ccc(Cl)cc3Cl)nc21 | -23% | 17% | -51* | 26µM* | ? | -18%
CNc1c(NS(=O)(=O)c2ccc(C)cc2)c(=O)oc2ccccc12 | nt | -7% | nt | nt | nt | nt
O=C(c1ccc(F)c(F)c1Nc1ccc(I)cc1F)N1CC(O)([C@H]2CCCCN2)C1 | nt | -2%[57.4 µM] | nt | nt | nt | nt
O=C(NCCCN1CCOCC1)c1cc(-c2ccc(Br)cc2)nc2ccccc12 | -15% | ? | -68* | ? | ? | -19%
COc1cc(/C=C(/C#N)c2ccc(C)cc2)ccc1Oc1ccc([N+](=O)[O-])cn1 | 0% | -19% | -69* | ? | ? | 6%
CCOc1ccc(CNCc2c(C(=O)O)n(Cc3ccccc3F)c3cc(OC)ccc23)cc1 | nt | -2% | nt | 18µM* | 5.8µM* | nt
Cn1c(=O)c2c(nc(CN3CCN(c4ccccc4)CC3)n2CCCc2ccccc2)n(C)c1=O | 2% | 6% | 10 | 21µM* | 15µM* | -1%
CCNC(=O)NC(=O)C(C)Sc1ccc(F)cc1 (stereo unspecified) | nt | -4% | nt | nt | nt | nt
COCCC1(C(=O)O)CCCN(CCN2CCCC2=O)C1 (stereo unspecified) | nt | -4% | nt | nt | nt | nt
Cc1cn2nc(C(=O)N3CCC(NC(=O)c4cc(Cl)ccc4F)CC3)cc2c(=O)[nH]1 | nt | 35% | nt | nt | nt | nt
CCNC(=O)C1(C)CCCN(Cc2ccc(Oc3ccccc3)cc2)C1 (stereo unspecified) | 18% | -16% | -2 | 13µM* | 18µM* | 13%
O=C(Nc1ccc([N+](=O)[O-])cc1)c1cccc([N+](=O)[O-])c1 | -19% | ? | 34 | 6% | 9% | -21%
COCc1nnc(NC(=O)C2c3ccccc3C(=O)N(CC(C)C)C23CCCC3)s1 (stereo unspecified) | nt | -9% | nt | nt | nt | nt
CCCCn1c(CN2CCN(c3ccccc3)CC2)nc2c1c(=O)n(C)c(=O)n2C | -12% | 8% | 62 | 1.5µM* | 2.3µM* | -14%
COc1ccc(-c2coc3cc(O)cc(O)c3c2=O)cc1 | -6% | ? | -3 | ? | ? | -5%
CCOc1ccc(CC(=N)C2=C(O)CC(C)(C)CC2=O)cc1OCC | 11% | -1% | 30 | 23% | -19% | 10%
CCN1CCN(CCOc2ccc3c(=O)c(-c4ccccc4)c(C)oc3c2)CC1 | nt | -10% | nt | nt | nt | nt
c1ccc(C(c2ccccc2)N2CC[C@@]3(CCCNC3)C2)cc1 | nt | -5%[57.4 µM] | nt | ? | 26µM* | nt
CCOc1ccc(-c2nc(N)ncc2-c2ccc(OC)cc2)c(O)c1 | -8% | -30% | -8 | ? | ? | 1%
Cc1ccc(C2(c3noc(CN(C)Cc4ccccn4)n3)CCCC2)cc1 | -2% | 4% | -1 | ? | 16µM* | -9%
Cc1ncc(CN2CCCC(C(=O)Nc3ccc(-c4ccco4)cc3)C2)n1C (stereo unspecified) | -19% | i | i | ? | 21µM* | -16%
Cc1ccc(/C=C2/SC(=S)N(CCC(=O)N3CCOCC3)C2=O)cc1 | 0% | 1% | 0 | 12µM* | 16µM* | 3%
O=C(O)CCC(=O)N1N=C(c2ccc3c(c2)OCO3)CC1c1ccccc1 (stereo unspecified) | nt | 17% | nt | nt | nt | nt
SMILES | HT1080NT lethal | 12-LOX inh | IL-1B inflam inh | TDP1 cell CPT | TDP1 cell noCPT | HT1080 IDH1KD tx
CCn1cc(C(=O)O)c(=O)c2cnc(N3CCN(C(=S)Nc4ccccc4)CC3)nc21 | 7% | -19% | -15 | ? | ? | -8%
O=[N+]([O-])c1cccc(-c2csc(Nc3ccccc3)n2)c1 | ? | -24% | -105* | ? | 29µM* | ?
CCCCCn1nc(C(=O)Nc2ccn(C)n2)c2ccccc2c1=O | nt | 15% | nt | nt | nt | nt
CO[C@H]1C(=O)N(C(C)C)[C@H]1C1CCN(C(=O)c2cccc3[nH]ccc23)CC1 | nt | 37% | nt | nt | nt | nt
COc1ccc2nc(C)c(C(=O)Nc3cc(C)ccn3)cc2c1 | nt | -17% | nt | nt | nt | nt
CC(C)(Oc1nn(Cc2cccc(Cl)c2)c2ccccc12)C(=O)NCc1cnccn1 | nt | 7%[176 µM] | nt | nt | nt | nt
CCn1c(SCC(=O)Nc2oc(-c3ccccc3)c(-c3ccccc3)c2C#N)nnc1-c1ccncc1 | -1% | 10% | 4 | 13µM* | ? | 0%
COc1ccc(NC(=O)N2CCc3c(C(=O)NCCN4CCCCCC4)cccc32)cc1 | nt | 37% | nt | nt | nt | nt
CCOc1ccc(NC(=O)c2cc3cc(C)ccc3[nH]2)cc1 | nt | -1% | nt | nt | nt | nt
Cc1cccc(NC(=O)C2CCCN2C(=O)OCc2ccccc2)c1 (stereo unspecified) | -20% | 9% | -6 | -34% | 0.058µM* | -3%
S=C(NCCc1ccc(Cl)cc1)NC1CCCC1 | 9% | ? | 3 | ? | ? | 13%
CN1/C(=C/C(=O)C2CC2)C(C)(C)c2ccccc21 | 2% | ? | 40 | ? | 23µM* | -4%
COc1ccc(-c2csc(C(O)c3ccccc3)n2)cc1 (stereo unspecified) | 17% | 4% | 12 | ? | ? | -13%
Cc1cccc(C)c1Nc1nc(N)c(C(=O)c2c(C)[nH]c3ccccc23)s1 | nt | -25% | nt | nt | nt | nt
Cc1ccccc1NC(=O)c1cccc(S(=O)(=O)Oc2ccc([N+](=O)[O-])cc2)c1 | -6% | 5% | -58* | ? | ? | 0%
N=C1N=C(N)c2cc3ccccc3cc21 | nt | 4%[57.4 µM] | nt | ? | 24µM* | nt
Cc1cc(C)nc(/N=C(\N)Nc2ccc(C)c([N+](=O)[O-])c2)n1 | -4% | -3% | -112* | 10µM* | 13µM* | -13%
Oc1ccc([C@@H]2CNCCc3c2cc(O)c(O)c3Cl)cc1 | nt | ? | nt | ? | 30µM* | nt
COc1ccc(OC)c(NC(=O)c2ccccc2N(Cc2ccccc2)S(C)(=O)=O)c1 | -1% | -30% | ? | 15µM* | ? | 0%
CCOC(=O)[C@]12CCCC=C1N(Cc1ccc(Cl)cc1Cl)C(=O)[C@H](CC(=O)NCCC(C)C)C2 | ? | -12% | ? | ? | 21µM* | ?
CCOC(=O)c1ccc2ncc(C(=O)OCC)c(Nc3cccc(C(C)=O)c3)c2c1 | nt | 3% | nt | nt | nt | nt
Cc1cc(S(=O)(=O)Nc2c(NC3CCCC3)c3ccccc3oc2=O)ccc1F | nt | 10% | nt | nt | nt | nt
Cc1nc(C(=O)N2CC[C@H](NC(=O)c3cnccn3)C[C@H]2C(=O)N[C@H](C)C(N)=O)cs1 | nt | 15% | nt | nt | nt | nt
